GLS inh: qHTS for Inhibitors of Glutaminase (GLS); GLS enzymatic activity, qHTS titration; Potency, µM (series often up to 45.5 µM), usual class: inhibitors; Glutaminase kidney isoform, mitochondrial (Homo sapiens), O94925; 410,000 tested, 0.21% active
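hKGA in 45 mM KH2PO4 (pH 8.2), 0.02% Tween-20 with compound, then 1mM L-Glutamine (stock as added) plus glutamate oxidase/HRP/Amplex red coupling mix. Fluorescence read initially and after 30 min at RT; signal change reflects glutamate formation.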
L3MBTL1 inh: qHTS Assay for the Inhibitors of L3MBTL1; Lethal(3)malignant brain tumor-like protein 1 (Homo sapiens), Q9Y468; AlphaScreen L3MBTL1–H3K9me1 peptide binding; Potency, µM (highest dose often 57.1 µM), most hits filed as inhibitors; 230,000 tested, 0.66% active; AID 485360, 2010; note: nearly all actives have a fitted effect of over 60% in size
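L3MBTL1 (50 nM) pre-complexed 30 min with biotinylated H3(1-15)K9me1 peptide (75 nM), then compounds added for 30 min at room temperature; AlphaScreen streptavidin donor/nickel chelate acceptor beads (10 ug/mL final) read after 30 min dark incubation.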
BAZ2B block: qHTS Assay for Inhibitors of BAZ2B | Bromodomain adjacent to zinc finger domain protein 2B (Homo sapiens), Q9UIF8 | AlphaScreen BAZ2B-H3K14Ac peptide displacement | Potency, µM (highest dose often 114 µM), usual class: inhibitors | 360,000 tested, 4.4% active; note: nearly all actives have a fitted effect of over 60% in size
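AlphaScreen displacement: compounds (up to 110uM) incubated 30 min at room temperature with a preformed 50 nM BAZ2B/50 nM biotinylated H3K14Ac peptide complex in PBS pH 7.4 with Tween-20. Donor and acceptor beads at 10 ug/mL final added, 20 min light-protected before reading.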
HP1b binding inh: HTS for Inhibitors of HP1-beta Chromodomain Interactions with Methylated Histone Tails. Potency, µM (highest dose often 114 µM), hits mostly inhibitors. Chromobox protein homolog 1 (Homo sapiens), P83916. AlphaScreen HP1-beta / biotin-H3K9me3 peptide binding. 390,000 tested, 0.56% active; note: nearly all actives have a fitted effect of over 70% in size
Target sequence (P83916 whole entry, looked up): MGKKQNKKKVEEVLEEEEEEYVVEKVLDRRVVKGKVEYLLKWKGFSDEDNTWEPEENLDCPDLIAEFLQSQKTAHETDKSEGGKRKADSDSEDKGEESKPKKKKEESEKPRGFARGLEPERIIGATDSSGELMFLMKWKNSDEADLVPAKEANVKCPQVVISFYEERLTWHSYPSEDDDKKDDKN
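AlphaScreen: HP1-beta (50 nM) preformed 30 min with biotin-H3(1-18)K9me3 peptide (50 nM) in PBS pH 7.4, 0.01% Tween-20. Compound added for 30 min at RT, then streptavidin donor/nickel chelate acceptor beads (10 ug/mL) for 30 min.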
JMJD2A Tudor inh: qHTS Assay for Inhibitors of JMJD2A-Tudor Domain | Lysine-specific demethylase 4A (Homo sapiens), O75164 | AlphaScreen JMJD2A-Tudor / H3K4me3 peptide binding | Potency, µM (titrated, usually from 114 µM), most hits filed as inhibitors | 390,000 tested, 4.4% active | AID 504339, 2011; note: nearly all actives have a fitted effect of over 50% in size
G9a inh-1: qHTS Assay for Inhibitors of Histone Lysine Methyltransferase G9a | Histone-lysine N-methyltransferase EHMT2 (Homo sapiens), Q96KQ7 | G9a H3K9 monomethylation, AlphaScreen, 2 h | Potency, µM (doses to about 102 µM), actives largely listed as inhibitors | 350,000 tested, 8.8% active | AID 504332, 2011; note: nearly all actives have a fitted effect of over 75% in size
Target sequence (Q96KQ7 913-1193 limits assumed): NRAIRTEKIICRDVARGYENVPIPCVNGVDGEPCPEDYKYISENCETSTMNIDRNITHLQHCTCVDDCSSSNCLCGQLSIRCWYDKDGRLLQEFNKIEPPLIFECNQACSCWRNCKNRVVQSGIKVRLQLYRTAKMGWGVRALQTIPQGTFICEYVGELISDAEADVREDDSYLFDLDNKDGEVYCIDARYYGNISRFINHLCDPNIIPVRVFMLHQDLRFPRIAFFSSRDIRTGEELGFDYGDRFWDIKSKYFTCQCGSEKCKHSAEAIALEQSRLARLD
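AlphaScreen read-out: biotin-H3K9 peptide (500 nM) methylation by 20 nM enzyme with 20 uM SAM, 2 h at room temperature after 15 min compound preincubation; anti-monomethyl H3K9 antibody plus donor/acceptor beads, 10 min dark.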
G9a inh-2: qHTS Assay for Inhibitors of Histone Lysine Methyltransferase G9a: Hit Confirmation | shares compounds with JMJD2A Tudor inh | G9a H3K9 monomethylation, AlphaScreen, 2 h | Potency, µM, most hits filed as inhibitors | 370 tested, 89% active; note: nearly all actives have a fitted effect of over 65% in size
RGS4 inh: qHTS for Inhibitors of Regulator of G Protein Signaling(RGS) 4: Hit Validation; shares compounds with JMJD2A Tudor inh; RGS4 GAP activity, Transcreener GDP fluorescence polarization; Potency, µM, usual class: inhibitors; 25 tested, 80% active; AID 602388, 2012
Hits are given with their value; [ ] = another dose, or the depositor's remark. This is a sample that favours compounds with a hit; in the whole collection about 10% have one here. Calls come from the whole dose curve; as a rule, active = well fitted curve in the direction sought with a large enough effect; inconclusive = small, poorly fitted or top-dose-only effect, or another doubt; inactive = no such curve, though single readings can be large; an effect the other way counts as inactive or inconclusive.

Screening Cc1ccc(NC(=O)CNc2ccc(OC(C)C)cc2)cc1 returned GLS inh inactive, BAZ2B block 50µM, HP1b binding inh inactive, JMJD2A Tudor inh inconclusive, G9a inh-1 0.79µM and G9a inh-2 7.9.
`O=C(Nc1ccc(N2CCCC2)cc1)c1ccc(Br)o1` gave GLS inh inactive, L3MBTL1 inh inactive, BAZ2B block inconclusive, HP1b binding inh inactive, JMJD2A Tudor inh inconclusive, G9a inh-1 2.2µM and G9a inh-2 0.71.
COc1ccccc1-c1nccc(NCc2cnc(C)cn2)n1 was read as RGS4 inh 27.
CCOc1cc(CNc2ccccc2SC)ccc1O was read as BAZ2B block 56µM, G9a inh-1 inconclusive and G9a inh-2 8.
For CCN(CC)c1ccc(NC(=O)c2ccc(Br)o2)cc1 the results were GLS inh inactive, L3MBTL1 inh inconclusive, BAZ2B block 50µM, HP1b binding inh inconclusive, JMJD2A Tudor inh 45µM, G9a inh-1 2.2µM and G9a inh-2 7.1.
Cc1ccc(CNC(=O)c2ccc(Cn3c(=O)c4ccccc4n(CC(=O)Nc4ccc(C)cc4C)c3=O)cc2)cc1 was read as GLS inh inactive, BAZ2B block inactive, HP1b binding inh inactive, JMJD2A Tudor inh inactive and G9a inh-1 inactive.
`CCN(CC)c1ccc(NC(=O)COC(=O)Cc2ccsc2)cc1` gave GLS inh inactive, L3MBTL1 inh inconclusive, BAZ2B block 45µM, HP1b binding inh inconclusive, JMJD2A Tudor inh 50µM, G9a inh-1 2.8µM and G9a inh-2 6.3.
Screening COc1ccc(-c2nc(-c3cccs3)c(-c3cccs3)[nH]2)cc1OC returned GLS inh inactive, BAZ2B block inactive, HP1b binding inh inactive, JMJD2A Tudor inh inactive and G9a inh-1 inactive[12.7 µM].
For CCN(CC)c1ccc(NC(=O)COc2ccc(C)cc2)cc1 the results were GLS inh inactive, L3MBTL1 inh inactive, BAZ2B block inconclusive, HP1b binding inh inactive, JMJD2A Tudor inh inconclusive, G9a inh-1 1.4µM and G9a inh-2 2.8.
`Cc1ccc(CNC(=O)CSc2ncc(S(=O)(=O)c3ccc(C)c(Cl)c3)c(=O)[nH]2)cc1` gave GLS inh inactive, BAZ2B block inactive, HP1b binding inh inactive, JMJD2A Tudor inh inactive and G9a inh-1 inactive.
Screening Cc1ccc(C2=CSC3=NCCN23)c(C)c1 returned GLS inh inactive, L3MBTL1 inh inactive, BAZ2B block inactive, HP1b binding inh inactive, JMJD2A Tudor inh inconclusive and G9a inh-1 inconclusive.
Screening COCc1c(C(=O)N2CCN(Cc3nc4ccccc4s3)CC2)oc2ccccc12 returned GLS inh inactive, L3MBTL1 inh inactive, BAZ2B block inconclusive, HP1b binding inh inactive, JMJD2A Tudor inh inactive, G9a inh-1 inconclusive and G9a inh-2 4.
Cc1nnc(SCc2cc(=O)c3ccccc3[nH]2)s1 was read as GLS inh inactive, BAZ2B block inactive, HP1b binding inh inactive, JMJD2A Tudor inh inactive and G9a inh-1 inactive.
`c1cncc(-c2nc(-c3ccco3)cs2)c1` gave GLS inh inactive, BAZ2B block inconclusive, HP1b binding inh inactive, JMJD2A Tudor inh inconclusive, G9a inh-1 inconclusive and G9a inh-2 10.
